According to PubChem BioAssay (NCI):
Where “and” joins values, the source holds several entries; their conditions need not be identical. Equal entries are not always repeated. The panel holds about 83,000 compounds, 20% with a hit somewhere; the sample as a whole holds those more often.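 Step 1: grow cells in 96-well plates. Step 2: add test compound at a single concentration. Step 3: incubate 48 h. Step 4: record percent growth.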 Calls of active or inactive are those of the source.

test system: NCI-H522 lung; assay: NCI-60 one-dose screen, 48 h (100 = growth as untreated, 0 = no growth, -100 = all killed); conditions: 2.5 µM
Procedure: Growth inhibition of the NCI-H522 human Non-Small Cell Lung tumor cell line is measured as a screen for anti-cancer activity. Cells are grown in 96 well plates and exposed to the test compound for 48 hours. Compounds are tested at a single concentration, which is 10^-5 M for most compounds. The reported endpoint is percent growth (GI% or GIPRCNT), where numbers from 0 - 100% represent growth inhibition, and numbers from -100% - 0 represent cell death. For example, a value of 40 represents 60% growth inhibition. A value of 0 means no net growth occurred over the course of the experiment. A value of -40 indicates 40% of cells at the beginning of the experiment died by the end of the experiment. A value of -100 means all cells are dead at the end of the experiment.
NCI-60 Human Tumor Cell Lines Screen was performed using the standard one-dose NCI protocol, which is described in more detail at https://dtp.cancer.gov/discovery_development/nci-60/default.htm.
Compounds with GIPRCNT values below 10 were considered active. Activity score was based on GIPRCNT using the following formula: […]
Score is 0 for GIPRCNT values of 100 or above, 50 for GIPRCNT values of 0, and 100 for GIPRCNT values of -100.

Q: Which growth does the source give for `COc1cc(NS(C)(=O)=O)ccc1Nc1c2ccccc2nc2ccccc12` here?
A: Its growth is 43% (inactive).

same assay, conditions: 10 µM

Q: `COc1cc(NS(C)(=O)=O)ccc1Nc1c2ccccc2nc2ccccc12` was tested. Which growth did it give?
A: The growth was -47.9% (active) and 4% (active) and 37.2% (inactive).

same assay, conditions: 10 µM unless noted

Q: Which growth does the source give for `O=C(/C=C/c1cccc(Cl)c1)c1ccccc1` here?
A: The growth was 82.3% (inactive) and 48.4% (inactive).

Q: `O=C(O)c1ccc2c3c(ncnc13)-c1ccccc1C2=O` was tested. Which growth did it give?
A: The growth was 77.7% (inactive).

Q: For `CCCCCCCCCCCCCCCCOP(=O)([O-])OCC[N+](C)(C)C`, which growth is on record?
A: The growth was -55.1% (active).

Q: With `NC(N)=N/N=C/c1ccc([N+](=O)[O-])o1` as the compound, how does the growth read?
A: The growth was 70.1% (inactive).

Q: How did the growth turn out when `O=C(Oc1cccc2cccnc12)c1ccccc1` was run?
A: The growth was -4.17% (active) and 98.3% (inactive).

Q: `Oc1c(Br)c(Br)c(O)c(Br)c1Br` was tested. Which growth did it give?
A: Its growth is -88% (active).

Q: For `O=C(/C=C\c1cc(Br)ccc1O)/C=C/c1cc(Br)ccc1O`, which growth is on record?
A: The growth was -62.9% (active).

Q: How did the growth turn out when `COc1ccc(-c2cscc2N)cc1` was run?
A: Its growth is 34.8% [100 µM] (inactive).

Q: With `CN(C)c1ccc(N=Nc2cccc3ccccc23)cc1` as the compound, how does the growth read?
A: The growth was 95% (inactive).

Q: `CCCCCCCCCCCCCCCC[N+](C)(CCO)Cc1cnc[nH]1` (stereo not given) was tested. Which growth did it give?
A: The growth was -72.2% (active).

Q: For `NC1=CC(=O)c2ccccc2C1=O`, which growth is on record?
A: Its growth is 89.4% (inactive).

Q: With `CC1SC(=S)N(c2ccc(Cl)cc2)C1=O` (stereo not given) as the compound, how does the growth read?
A: The growth was 89.8% (inactive).

Q: With `Cn1c2ccccc2c2nnc(N/N=C/c3ccccn3)nc21` as the compound, how does the growth read?
A: The growth was 18.2% (inactive).

Q: How did the growth turn out when `NC(=O)/C=C/C(=O)c1c(Cl)cccc1Cl` was run?
A: Its growth is -59.5% (active).

Q: With `O=C1N[C@H]2[C@H](CS[C@H]2CCCCC(=O)N(CCP(c2ccccc2)c2ccccc2)CCP(c2ccccc2)c2ccccc2)N1` as the compound, how does the growth read?
A: The growth was 57.6% (inactive).

Q: For `NC(=S)N/N=C/c1ccc(Cl)s1`, which growth is on record?
A: Its growth is 98.6% (inactive).

Q: `COc1ccccc1OC(=O)Oc1ccccc1OC` was tested. Which growth did it give?
A: Its growth is 85.3% (inactive) and 92.5% (inactive).

Q: With `COC(=O)c1nc(=S)[nH]c(C(=O)OC)c1C(=O)c1ccccn1` as the compound, how does the growth read?
A: Its growth is 61.8% (inactive).

Q: With `O=C(CC1(O)C(=O)Nc2c(Cl)ccc(Cl)c21)c1ccc(Cl)cc1Cl` (stereo not given) as the compound, how does the growth read?
A: Its growth is 76.2% (inactive).

Q: `Nc1nc(N)c2nc(CNc3ccc(C(=O)NC(CCC(=O)O)C(=O)O)cc3)cnc2n1` (stereo not given) was tested. Which growth did it give?
A: Its growth is 35% (inactive) and 38.7% (inactive).

Q: How did the growth turn out when `N#CSCC(=O)c1ccc(Cl)cc1` was run?
A: Its growth is 50.6% (inactive).

Q: With `O=C1C2=C(Nc3cc([N+](=O)[O-])ccc3N2)OC1c1c2ccccc2cc2ccccc12` (stereo not given) as the compound, how does the growth read?
A: The growth was 24% (inactive).

Q: With `O=[N+]([O-])c1ccc2c(N=Nc3ccc4ccccc4c3O)c(O)cc(S(=O)(=O)O)c2c1` as the compound, how does the growth read?
A: Its growth is 105% (inactive).

Q: For `CC(C)(C)c1ccc(O)c(C2CCCCC2)c1`, which growth is on record?
A: Its growth is 83.6% (inactive).

Q: With `CCCCCCCCCCCCCCNCc1ccccc1` as the compound, how does the growth read?
A: Its growth is 75.8% (inactive).

Q: For `O=C(/C=C/C=C/c1ccccc1)c1ccco1`, which growth is on record?
A: Its growth is 38% (inactive).

Q: `Cc1ccc2nc(-[n+]3cc4ccccc4cc3C)ccc2c1` was tested. Which growth did it give?
A: Its growth is 26.2% (inactive).

Q: For `O=C1c2ccccc2C(=O)c2sc(Nc3ccc(Cl)cc3)nc21`, which growth is on record?
A: The growth was 15.9% (inactive).

Q: Which growth does the source give for `C[N+](C)=c1ccc2nc3c(cc(NCCCNc4cc5oc6cc(=[N+](C)C)ccc-6nc5c5ccccc45)c4ccccc43)oc-2c1` here?
A: Its growth is 32% (inactive).

Q: For `Cc1ccnc2c1ccc1c(C)ccnc12`, which growth is on record?
A: Its growth is 11.8% (inactive).

Q: Which growth does the source give for `COc1cc(/C=C(/C)C[N+](=O)[O-])ccc1O` here?
A: Its growth is 72% (inactive).

Q: `CC(C)(C)CC(C)(C)c1ccc(OCCSC(=N)N)cc1` was tested. Which growth did it give?
A: The growth was 48.3% (inactive).

Q: With `COc1ccccc1/C=C\C(=O)c1ccccc1` as the compound, how does the growth read?
A: The growth was 39.2% (inactive).

Q: `CCC(=O)Sc1ccccc1C(=O)Nc1ccc(Cl)cc1` was tested. Which growth did it give?
A: Its growth is 67.3% (inactive).

Q: Which growth does the source give for `CCCCCCC(C)c1ccccc1O` (stereo not given) (tested in a mixture with another compound) here?
A: Its growth is 105% (inactive).

Q: Which growth does the source give for `O=C(Nc1ccccc1)c1cc(Cl)ccc1O` here?
A: The growth was 10.3% (inactive).

Q: How did the growth turn out when `O=C1C=CC(=O)N1C1c2ccccc2-c2ccccc21` was run?
A: Its growth is 29.4% (inactive).

Q: `CC(=Nc1ccc(N(C)C)cc1)c1ccccc1` was tested. Which growth did it give?
A: The growth was 64.7% (inactive).
